Assay results: PubChem BioAssay (Tox21)
Results filed as inconclusive are left out. Active and inactive are the calls of the source. Unless noted, calls come from the whole dose curve; as a rule, active = well fitted curve in the direction sought with a large enough effect in the repeat runs; inconclusive = weak or mixed curves; inactive = no such curve, though single readings can be large; an effect the other way counts as inactive or inconclusive.

What was measured:
[1] = qHTS assay to identify small molecule antagonists of the sonic hedgehog signaling (Shh) pathway - cell viability counter screen (AID 1259367); note: nearly all actives have a fitted effect of over 55% in size
Outline: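 CellTiter-Fluor signal in conditioned medium-stimulated 3T3 Gli1-Luc cells, 23 hr compound exposure, 37C.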

[2] = qHTS assay to identify small molecule agonists of the sonic hedgehog signaling (Shh) pathway (AID 1259368; calls by dose curve;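 note: NIH/3T3-derived 3T3Gli1-Luc cells carrying a stable Gli1-driven firefly luciferase reporter; series mostly up to about 92 µM; nearly all actives have a fitted effect of over 15% in size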)
Outline: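 Luminescence was read after 30 min at room temperature with luciferase reagent. Before that, 3T3Gli1-Luc cells (NIH/3T3 clone, stable Gli1-Luc reporter; 2,000/well) were exposed to compounds for 24 hr at 37C, 5% CO2, compounds being added 4 hr post-plating.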

[3] = qHTS assay to identify small molecule antagonists of the sonic hedgehog signaling (Shh) pathway (AID 1259369; calls by dose curve; note: nearly all actives have a fitted effect of over 45% in size)
Outline: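 Antagonist mode: compound added to 3T3 Gli1-Luc cells followed by conditioned-medium stimulation, 24 h at 37 C, 5% CO2. Inhibition taken as loss of Gli1-driven luciferase luminescence.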

[4] = biological target: Estrogen receptor beta (Homo sapiens) (UniProt Q92731); assay: qHTS assay to identify small molecule agonists of the estrogen receptor beta (ER-beta) signaling pathway (AID 1259377; active = well fitted activation curve with a large enough effect in the signal ratio in the repeat runs, not every such curve was filed as active; the % refers to the signal ratio)
Sequence of Estrogen receptor beta (Homo sapiens) (Q92731 whole entry, looked up): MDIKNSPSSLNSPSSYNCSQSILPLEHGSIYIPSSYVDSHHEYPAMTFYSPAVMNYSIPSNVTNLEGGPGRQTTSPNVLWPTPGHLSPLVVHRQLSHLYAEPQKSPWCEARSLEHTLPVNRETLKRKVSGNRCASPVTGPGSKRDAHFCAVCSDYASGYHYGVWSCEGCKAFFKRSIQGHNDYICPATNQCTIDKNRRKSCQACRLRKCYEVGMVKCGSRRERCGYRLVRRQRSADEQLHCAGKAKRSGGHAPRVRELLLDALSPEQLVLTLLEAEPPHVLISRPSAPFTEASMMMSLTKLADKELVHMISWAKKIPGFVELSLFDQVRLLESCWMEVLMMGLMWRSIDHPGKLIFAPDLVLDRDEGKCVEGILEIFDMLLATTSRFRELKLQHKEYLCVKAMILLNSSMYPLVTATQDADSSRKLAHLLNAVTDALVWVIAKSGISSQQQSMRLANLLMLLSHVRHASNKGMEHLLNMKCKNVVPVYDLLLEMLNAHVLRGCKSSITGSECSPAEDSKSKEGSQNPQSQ
Outline: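 Screening used GripTite ER-beta-UAS-bla cells held in 2% charcoal-stripped FBS medium. After overnight (16 hr) compound incubation at 37C, beta-lactamase activity was detected with a FRET substrate by fluorescence.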

[5] = biological target: Estrogen receptor beta (Homo sapiens) (UniProt Q92731); assay: qHTS assay to identify small molecule antagonists of the estrogen receptor beta (ER-beta) signaling pathway (AID 1259378; active = well fitted inhibition curve with a large enough effect in the signal ratio in the repeat runs, not every such curve was filed as active; the % refers to the signal ratio)
Outline: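 Antagonist mode: compounds added to beta-lactamase reporter HEK293T ER-beta-UAS cells stimulated with E2 (1nM final), 16 hr at 37C. LiveBLAzer B/G FRET substrate, 2 hours room temperature, fluorescence read-out.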

[6] = qHTS assay to identify small molecule agonists of the androgen receptor (AR) signaling pathway in the presence of an antagonist - cell viability counter screen (AID 1259379);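 note: MDA-kb2 human breast cancer cells carrying an MMTV luciferase reporter; series mostly up to about 92 µM; nearly all actives have a fitted effect of over 25% in size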
Outline: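 Cytotoxicity counter-screen run in the same wells as the nilutamide-challenged (3.0 µM final) AR agonist assay in MDA-kb2 cells. Compounds tested at 15 concentrations for 16 h, 37 °C without CO2; CellTiter-Fluor fluorescence read.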

[7] = qHTS assay to identify small molecule agonists of the estrogen receptor beta (ER-beta) signaling pathway - cell viability counter screen (AID 1259380); note: nearly all actives have a fitted effect of over 30% in size
Outline: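 Cell viability counter screen: CellTiter-Glo luminescence (30 min, room temperature) measured in the same wells as the beta-lactamase readout, after 16 hr compound exposure at 37C of ER-beta-bla HEK293T cells in 2% charcoal-stripped FBS medium.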

[8] = qHTS assay to identify small molecule antagonists of the estrogen receptor beta (ER-beta) signaling pathway - cell viability counter screen (AID 1259382);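 note: HEK293T cells carrying ER-beta-UAS-bla reporter stimulated with estradiol; series mostly up to about 92 µM; nearly all actives have a fitted effect of over 55% in size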
Outline: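 Cytotoxicity was measured in the same wells by CellTiter-Glo luminescence after 30 min at room temperature. Cells were ER-beta-bla HEK293T in charcoal-stripped serum, given compound together with 1 nM E2 and incubated 16 h at 37C.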

[9] = biological target: Estrogen receptor (Homo sapiens) (UniProt P03372); assay: qHTS assay to identify small molecule agonists of the estrogen receptor alpha (ER-alpha) signaling pathway in the presence of an antagonist (AID 1259383; calls by dose curve; note: top concentration of the series differs between compounds; nearly all actives have a fitted effect of over 15% in size)
Sequence of Estrogen receptor (Homo sapiens) (P03372 whole entry, looked up): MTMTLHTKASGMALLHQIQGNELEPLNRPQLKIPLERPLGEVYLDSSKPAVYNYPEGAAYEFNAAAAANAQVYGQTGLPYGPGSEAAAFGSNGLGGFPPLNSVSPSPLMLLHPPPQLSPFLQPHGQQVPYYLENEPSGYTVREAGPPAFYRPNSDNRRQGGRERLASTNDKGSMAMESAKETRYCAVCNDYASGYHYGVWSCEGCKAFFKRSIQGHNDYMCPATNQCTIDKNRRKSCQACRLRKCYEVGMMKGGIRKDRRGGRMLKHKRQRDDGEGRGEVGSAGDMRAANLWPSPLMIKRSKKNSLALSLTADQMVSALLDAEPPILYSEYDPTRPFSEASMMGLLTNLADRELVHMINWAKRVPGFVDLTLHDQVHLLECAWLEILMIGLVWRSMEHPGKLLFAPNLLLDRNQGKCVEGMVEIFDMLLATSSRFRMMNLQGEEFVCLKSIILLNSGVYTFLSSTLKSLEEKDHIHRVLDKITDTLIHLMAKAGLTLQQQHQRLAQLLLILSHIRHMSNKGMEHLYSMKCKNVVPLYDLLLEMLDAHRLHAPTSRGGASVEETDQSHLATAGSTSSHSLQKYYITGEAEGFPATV
Outline: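 Agonist-mode confirmation run in the presence of 10.0nM (final) ICI-182,780 antagonist. The reporter was ERE-driven luciferase in VM7Luc4E2 cells, grown in charcoal-stripped serum. Cells were exposed to 15-concentration compound series for 22hr, then ONE-Glo luminescence was read.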

[10] = qHTS assay to identify small molecule agonists or antagonists of the thyroid stimulating hormone receptor (TSHR) signaling pathway - wild type cell line counter screen (AID 1259384; calls by dose curve)
Outline: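 Counter screen in untransfected Hek293: compounds (15-point titration, triplicate) plus phosphodiesterase inhibitor Ro20-1724 added after 18 h plating; 30 min RT. Intracellular cAMP via competitive d2/cryptate immunoassay, 1 h incubation.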

[11] = biological target: Thyrotropin receptor (Homo sapiens) (UniProt P16473); assay: qHTS assay to identify small molecule antagonists of the thyroid stimulating hormone receptor (TSHR) signaling pathway (AID 1259385; calls by dose curve; note: nearly all actives have a fitted effect of over 20% in size)
Sequence of Thyrotropin receptor (Homo sapiens) (P16473 whole entry, looked up): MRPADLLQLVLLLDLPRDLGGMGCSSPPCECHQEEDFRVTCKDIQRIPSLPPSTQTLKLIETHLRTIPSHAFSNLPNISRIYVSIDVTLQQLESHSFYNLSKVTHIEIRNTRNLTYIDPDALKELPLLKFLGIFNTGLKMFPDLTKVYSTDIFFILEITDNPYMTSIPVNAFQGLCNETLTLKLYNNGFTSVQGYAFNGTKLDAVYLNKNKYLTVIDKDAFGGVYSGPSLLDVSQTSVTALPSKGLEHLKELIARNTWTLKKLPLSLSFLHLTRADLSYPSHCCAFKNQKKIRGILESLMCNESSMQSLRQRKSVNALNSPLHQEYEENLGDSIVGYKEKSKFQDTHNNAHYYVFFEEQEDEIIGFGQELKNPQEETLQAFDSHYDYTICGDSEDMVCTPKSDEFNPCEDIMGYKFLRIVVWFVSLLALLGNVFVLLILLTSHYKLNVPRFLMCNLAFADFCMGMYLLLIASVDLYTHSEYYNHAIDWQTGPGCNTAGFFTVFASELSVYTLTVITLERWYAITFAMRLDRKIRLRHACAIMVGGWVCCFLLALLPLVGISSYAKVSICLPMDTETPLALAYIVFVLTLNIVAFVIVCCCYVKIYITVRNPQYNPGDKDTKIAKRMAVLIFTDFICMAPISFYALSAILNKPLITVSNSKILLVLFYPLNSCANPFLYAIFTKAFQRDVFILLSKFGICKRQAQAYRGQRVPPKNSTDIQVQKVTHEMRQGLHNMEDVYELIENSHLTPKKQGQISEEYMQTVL
Outline: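 Antagonist mode: compound-treated TSHR-expressing HEK293 cells were stimulated with 1.5 ng/mL TSH (final) in presence of Ro20-1724 for 30 min at RT. HTRF cAMP detection after 1 h; each compound tested at 15 concentrations, triplicate.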

[12] = qHTS assay to identify small molecule agonists of the estrogen receptor alpha (ER-alpha) signaling pathway in the presence of an antagonist - cell viability counter screen (AID 1259386); note: series mostly up to about 92 µM; nearly all actives have a fitted effect of over 30% in size
Outline: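 Compounds tested at 15 concentrations for 22 h at 37C alongside 10.0nM (final) ICI-182,780 antagonist, in VM7Luc4E2 cells grown in phenol red-free, charcoal-stripped medium. Viability read by CellTiter-Fluor fluorescence after 1 h reagent incubation.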

[13] = qHTS assay to identify small molecule agonists of the progesterone receptor (PR) signaling pathway - cell viability counter screen (AID 1346799; calls by dose curve; note: nearly all actives have a fitted effect of over 45% in size)
Outline: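 Using the same plates as the PR reporter screen, HEK293T PR-UAS-bla cells received compounds for 16 hr at 37C and were then lysed with CellTiter-Glo; luminescence was read 30 min later at room temperature.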

[14] = qHTS assay to identify small molecule antagonists of the TGF-beta/Smad signaling pathway - cell viability counter screen (AID 1346824); note: nearly all actives have a fitted effect of over 50% in size
Outline: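 Cytotoxicity counter-screen run in the same wells as the beta-lactamase Smad reporter read: CellTiter-Glo luminescence after 30 min at room temperature. HEK 293T SBE-bla cells had 5 hr compound exposure at 37 C with TGF-beta1 (0.25 ng/mL stock).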

[15] = qHTS assay to identify small molecule agonists of the TGF-beta/Smad signaling pathway - cell viability counter screen (AID 1346829); note: top concentration of the series differs between compounds; nearly all actives have a fitted effect of over 45% in size
Outline: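 Compound-treated SBE-bla HEK 293T cells (5 hr, 37 C) were assessed for viability with CellTiter-Glo in parallel with the reporter read.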

[16] = biological target: Progesterone receptor (Homo sapiens) (UniProt P06401); assay: qHTS assay to identify small molecule agonists of the progesterone receptor (PR) signaling pathway (AID 1346784; calls by dose curve; note: nearly all actives have a fitted effect of over 30% in size)
Sequence of Progesterone receptor (Homo sapiens) (P06401 whole entry, looked up): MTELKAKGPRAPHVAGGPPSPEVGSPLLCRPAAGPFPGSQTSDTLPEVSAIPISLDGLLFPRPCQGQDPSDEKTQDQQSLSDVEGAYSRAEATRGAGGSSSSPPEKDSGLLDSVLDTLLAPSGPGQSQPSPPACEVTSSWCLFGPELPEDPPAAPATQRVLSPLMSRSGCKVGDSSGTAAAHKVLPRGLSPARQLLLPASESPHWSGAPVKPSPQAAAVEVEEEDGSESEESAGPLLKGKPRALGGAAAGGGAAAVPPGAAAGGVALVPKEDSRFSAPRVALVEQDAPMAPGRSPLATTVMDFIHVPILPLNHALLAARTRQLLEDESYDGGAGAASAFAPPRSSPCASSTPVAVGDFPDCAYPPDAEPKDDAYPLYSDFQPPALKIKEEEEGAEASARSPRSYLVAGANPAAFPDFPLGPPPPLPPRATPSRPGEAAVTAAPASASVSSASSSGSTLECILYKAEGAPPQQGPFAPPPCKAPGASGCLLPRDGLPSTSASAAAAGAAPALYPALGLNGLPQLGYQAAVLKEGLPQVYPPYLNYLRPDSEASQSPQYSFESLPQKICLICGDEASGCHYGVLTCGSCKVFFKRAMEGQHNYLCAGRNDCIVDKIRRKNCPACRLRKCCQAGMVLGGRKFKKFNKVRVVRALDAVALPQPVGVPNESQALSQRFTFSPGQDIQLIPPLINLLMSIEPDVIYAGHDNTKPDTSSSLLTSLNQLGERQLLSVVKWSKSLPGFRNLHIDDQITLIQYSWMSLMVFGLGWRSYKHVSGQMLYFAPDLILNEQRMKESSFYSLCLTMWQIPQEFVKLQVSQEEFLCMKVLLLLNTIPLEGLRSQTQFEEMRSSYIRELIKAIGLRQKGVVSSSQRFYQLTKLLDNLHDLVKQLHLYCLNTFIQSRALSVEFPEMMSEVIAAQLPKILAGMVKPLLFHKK
Outline: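 Seed PR-UAS-bla HEK 293T cells (2% charcoal-stripped FBS), incubate 6 hr at 37C; add compounds in DMSO, 16 hr at 37C; add LiveBLAzer B/G substrate, 2 hr RT; read fluorescence intensity.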

[17] = biological target: Progesterone receptor (Homo sapiens) (UniProt P06401); assay: qHTS assay to identify small molecule antagonists of the progesterone receptor (PR) signaling pathway (AID 1346795; active = well fitted inhibition curve with a large enough effect in the signal ratio in the repeat runs, not every such curve was filed as active; the % refers to the signal ratio)
Outline: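 Screening used a GripTite HEK293T line with PR-responsive UAS-beta-lactamase. Cells were challenged with compound in the presence of 1 nM R5020 final for 16 hr at 37C; B/G FRET substrate, 2 hr room temperature, fluorescence.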

[18] = qHTS assay to identify small molecule antagonists of the progesterone receptor (PR) signaling pathway - cell viability counter screen (AID 1346798); note: series mostly up to about 92 µM; nearly all actives have a fitted effect of over 50% in size
Outline: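 Measures cytotoxicity in parallel with the PR antagonist reporter read: HEK293T PR-UAS-bla cells get compound and R5020 for 16 hr, and remaining viable cells are quantified by CellTiter-Glo luminescence.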
% is set by controls: 0 for no effect and ±100 for the full control effect.

CCOC(=O)C(=O)c1csc(NC=O)n1
inactive: Potency [1] | outcome [2] | Potency [3] | Potency [4] | outcome [5] | Potency [6] | outcome [7] | outcome [8] | outcome [9] | outcome [10] | outcome [11] | Potency [12] | Potency [13] | outcome [14] | outcome [15]

CCCCCCCCOC(C)=O
inactive: Potency [1] | outcome [2] | Potency [3] | Potency [6] | outcome [7] | outcome [8] | outcome [9] | outcome [10] | outcome [11] | Potency [12] | Potency [16] | Potency [17] | Potency [18] | outcome [14] | outcome [15]

Cc1cccc(Nc2ccncc2S(=O)(=O)NC(=O)NC(C)C)c1
inactive: Potency [1] | outcome [2] | Potency [3] | Potency [4] | outcome [5] | Potency [6] | outcome [8] | outcome [9] | outcome [10] | outcome [11] | Potency [16] | Potency [17] | Potency [18] | Potency [13] | outcome [14] | outcome [15]

CC(C)CCO
inactive: Potency [1] | outcome [2] | Potency [4] | outcome [5] | Potency [6] | outcome [7] | outcome [8] | outcome [9] | outcome [10] | outcome [11] | Potency [12] | Potency [16] | Potency [17] | Potency [13] | outcome [14] | outcome [15]

CC(=O)OCC(=O)[C@@]1(O)[C@H](OC(C)=O)C[C@H]2[C@@H]3CCC4=CC(=O)C=C[C@]4(C)[C@@]3(F)[C@@H](O)C[C@@]21C
inactive: Potency [1] | outcome [2] | Potency [3] | Potency [6] | outcome [7] | outcome [8] | outcome [9] | Potency [12] | Potency [16] | Potency [13] | outcome [14] | outcome [15]

CO[Si](CCCCl)(OC)OC
inactive: Potency [1] | outcome [2] | Potency [3] | Potency [4] | outcome [5] | outcome [7] | outcome [8] | outcome [9] | Potency [12] | Potency [16] | Potency [17] | Potency [18] | outcome [14] | outcome [15]

O=S(=O)(O)c1cc(O)ccc1O
inactive: Potency [1] | outcome [2] | Potency [3] | Potency [4] | outcome [5] | Potency [6] | outcome [7] | outcome [8] | outcome [10] | outcome [11] | Potency [12] | Potency [16] | Potency [17] | Potency [18] | Potency [13] | outcome [14] | outcome [15]

COC(=O)CCC(=O)O
inactive: Potency [1] | outcome [2] | Potency [4] | Potency [6] | outcome [8] | outcome [9] | outcome [10] | outcome [11] | Potency [12] | Potency [16] | Potency [17] | Potency [18] | Potency [13] | outcome [14] | outcome [15]

C[C@H](CCC(=O)O)[C@H]1CC[C@H]2[C@@H]3[C@H](O)C[C@@H]4C[C@H](O)CC[C@]4(C)[C@H]3C[C@H](O)[C@]12C
inactive: Potency [1] | outcome [2] | Potency [3] | Potency [6] | outcome [8] | outcome [9] | outcome [10] | outcome [11] | Potency [16] | Potency [17] | Potency [13] | outcome [14] | outcome [15]

O=[Si]=O
inactive: Potency [1] | outcome [2] | Potency [3] | Potency [4] | outcome [5] | Potency [6] | outcome [7] | outcome [8] | outcome [9] | Potency [12] | Potency [16] | Potency [17] | Potency [18] | Potency [13] | outcome [14] | outcome [15]

Nc1ccc(/C=C/c2ccc(N)cc2S(=O)(=O)O)c(S(=O)(=O)O)c1
inactive: viability change, negative = cytotoxic [1] 1.69% [at 0.349 µM] | activity change [2] -0.943% [at 0.349 µM] | activity change, negative = inhibition [3] 1.08% [at 0.349 µM] | activity change, negative = cytotoxicity [6] 1.1% [at 0.35 µM] | activity change, negative = cytotoxicity [7] 1.15% [at 0.349 µM] | activity change, negative = cytotoxicity [8] 6.78% [at 0.349 µM] | activation [9] 0.0248% [at 0.349 µM] | activity change, negative = cytotoxicity [12] 0.0708% [at 0.349 µM] | activation [16] 0.0887% [at 0.349 µM] | activity change, negative = inhibition [17] 3.92% [at 0.348 µM] | activity change, negative = cytotoxicity [18] 0.087% [at 0.348 µM] | activity change, negative = cytotoxicity [13] -4.84% [at 0.349 µM] | viability change, negative = cytotoxic [14] -0.698% [at 0.29 µM] | activity change, negative = cytotoxicity [15] 12.6% [at 0.29 µM]
